Laboratory results as given in PubChem BioAssay (NCI).
About 79,000 compounds went through this panel and 15% of them were active in at least one assay; those are over-represented in the sample as a whole. Activity calls are given as the source filed them. Rule as the data show it: active = growth inhibition above about 70%; inactive = the rest.

Assay: NCI Yeast Anticancer Drug Screen. Data for the mlh1 strain (AID 171);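 also: 0% = growth of vehicle-treated control cultures of the same strain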
Details: S. cerevisiae mlh1 strain growth inhibition, active compounds read high
Experimental: Growth inhibition of yeast strains with defined genetic alterations is measured as a screen for potential anti-cancer activity. Selected strains with alterations in DNA damage repair or cell cycle control were exposed to compounds and growth inhibition was measured relative to vehicle treated controls. The strain used in this assay is mlh1

Measured: growth inhibition

O=C(O)/C=C\C(=O)NNc1ccc(Br)cc1
active: at 3.7 µM 77% | at 11.0 µM 98% | at 33.0 µM 98% | at 100.0 µM 99%
inactive: at 1.2 µM -2%

O=C(O)NCC1CCCCC1 (tested in a mixture with another compound)
inactive: at 1.2 µM -2% | at 3.7 µM -6% | at 11.0 µM -7% | at 33.0 µM -3% | at 100.0 µM 32%

CC(C)(C(=O)NN)c1ccccc1
inactive: at 1.2 µM 3% | at 3.7 µM 5% | at 11.0 µM 21% | at 33.0 µM 46%
active: at 100.0 µM 91%

O=[N+]([O-])c1ccc2nnnn2c1
inactive: at 1.2 µM 0% | at 3.7 µM 1% | at 11.0 µM 4% | at 33.0 µM 14% | at 100.0 µM 34%

c1ccc(C2=NNC3c4ccccc4-c4ccccc4N3C2)cc1 (stereo not given)
inactive: at 1.2 µM -1% | at 3.7 µM 9% | at 11.0 µM 2% | at 33.0 µM 19% | at 100.0 µM 58%

O=S(=O)(Oc1c(Cl)cc(Cl)cc1Cl)c1ccccc1
inactive: at 1.2 µM -1% | at 3.7 µM -2% | at 11.0 µM -10% | at 33.0 µM 13% | at 100.0 µM 28%

CCOc1nc(OCC)nc(-c2cccn2-c2ccccc2)n1
active: at 100.0 µM 89%
inactive: at 1.2 µM -25% | at 3.7 µM -6% | at 11.0 µM -12% | at 33.0 µM 2%

O=C(CSS(=O)(=O)O)c1ccccc1
inactive: at 1.2 µM -4% | at 3.7 µM 1% | at 11.0 µM 3% | at 33.0 µM 12% | at 100.0 µM 24%
